The nature of assay [1]: BSK_LPS_PGE2: BioMAP Diversity Plus: LPS Assay for Prostaglandin E2 (PGE2) Biomarker Activity (AID 2283082).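 As to AC50: secreted prostaglandin E2 measured by ELISA in LPS-stimulated co-culture.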 Conditions: primary human HUVEC with PBMC; actives raise or lower the signal. In outline:
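PGE2 release measured by ELISA in an LPS-activated co-culture of human umbilical vein endothelial cells and peripheral blood mononuclear cells, read at 24 h post-dosing. DMSO served as baseline for bidirectional curve fitting.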

Read-out in assay [2]: Macrophage colony-stimulating factor (MCSF), CSF1 (gene 1435)
Nature of the assay: BSK_LPS_MCSF: BioMAP Diversity Plus: LPS Assay for Macrophage colony-stimulating factor (MCSF) Biomarker Activity (AID 2283083). Conditions: primary human HUVEC with PBMC; actives raise or lower the signal. Put shortly:
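Compound is added to a human vascular primary co-culture of umbilical vein endothelium and blood mononuclear cells. After 24 h, M-CSF is quantified by ELISA. Signal changes are fitted in both directions against DMSO.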

Read-out in assay [3]: Tissue Factor, F3 (gene 2152)
Briefly: BSK_LPS_TissueFactor: BioMAP Diversity Plus: LPS Assay for Tissue Factor Biomarker Activity (AID 2283084). Conditions: primary human HUVEC with PBMC; actives raise or lower the signal. Put shortly:
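In this co-culture system of umbilical vein endothelium with PBMC, stimulated with LPS, cell-surface CD142 is detected by ELISA at 24 h. Endpoint values derive from bidirectional fitting, DMSO serving as baseline.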

Read-out in assay [4]: Tumor necrosis factor (Homo sapiens) (UniProt P01375)
Nature of the assay: BSK_LPS_TNFa: BioMAP Diversity Plus: LPS Assay for Tumour Necrosis Factor alpha (TNFa) Biomarker Activity (AID 2283085).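 As to AC50: TNFa protein level quantified by ELISA in the co-culture.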 Conditions: primary human HUVEC with PBMC; actives raise or lower the signal. In outline:
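TNFa was quantified by ELISA in LPS-activated co-cultures of human endothelial cells and PBMC, 24 h post-dosing. Both increases and decreases versus DMSO were fitted.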

Read-out in assay [5]: Vascular cell adhesion molecule 1 (VCAM1), VCAM1 (gene 7412)
Nature of the assay: BSK_LPS_VCAM1: BioMAP Diversity Plus: LPS Assay for Vascular cell adhesion molecule 1 (VCAM1) Biomarker Activity (AID 2283086). Particulars: primary human HUVEC with PBMC; actives raise or lower the signal. In outline: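 VCAM-1 quantified by ELISA in an LPS-activated co-culture of human endothelial cells and peripheral blood mononuclear cells, read 24 h post-treatment. Fitted in both directions versus DMSO; parallel SRB staining flags overt cytotoxicity.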

Read-out in a further assay: CD38, CD38 (gene 952)
Nature of the assay: BSK_SAg_CD38: BioMAP Diversity Plus: SAg Assay for CD38 Biomarker Activity (AID 2283087). Particulars: primary human HUVEC with PBMC; actives raise or lower the signal. Put shortly:
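CD38 quantified by ELISA (fluorescence) in a superantigen-activated endothelial cell–PBMC co-culture at 24 h post-dose. Activity fitted in both directions relative to DMSO; parallel SRB and Alamar Blue cytotoxicity read-outs.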

Read-out in a further assay: CD40, CD40 (gene 958)
Nature of the assay: BSK_SAg_CD40: BioMAP Diversity Plus: SAg Assay for CD40 Biomarker Activity (AID 2283088). Conditions: primary human HUVEC with PBMC; actives raise or lower the signal. In outline:
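Fluorescence ELISA read-out of CD40 from umbilical vein endothelium plus peripheral blood mononuclear cells, sampled 24 h after dosing. Values come from bidirectional curve fitting with DMSO as baseline.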

Read-out in another assay: CD69, CD69 (gene 969)
Nature of the assay: BSK_SAg_CD69: BioMAP Diversity Plus: SAg Assay for CD69 Biomarker Activity (AID 2283089).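 As to AC50: cell surface CD69 protein quantified by ELISA with fluorescence detection.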 Conditions: primary human HUVEC with PBMC; actives raise or lower the signal. Put shortly:
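ELISA, fluorescence read-out: CD69 on human umbilical vein endothelial cell + PBMC co-culture, 24 h post-dosing. Gain or loss of signal fitted bidirectionally against DMSO baseline.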

Read-out in assay [6]: Monocyte Chemoattractant Protein-1 (MCP1), CCL2 (gene 6347)
Nature of the assay: BSK_SAg_MCP1: BioMAP Diversity Plus: SAg Assay for Monocyte Chemoattractant Protein-1 (MCP1) Biomarker Activity (AID 2283090). Conditions: primary human HUVEC with PBMC; actives raise or lower the signal. Put shortly: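 Values derive from bidirectional fitting of ELISA-measured MCP1 against DMSO controls. Readings were taken 24 h after dosing human vascular endothelial cells co-cultured with peripheral blood mononuclear cells under superantigen stimulation.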

Read-out in assay [7]: E-selectin (Homo sapiens) (UniProt P16581)
Briefly: BSK_SAg_Eselectin: BioMAP Diversity Plus: SAg Assay for Eselectin Biomarker Activity (AID 2283091). Particulars: primary human HUVEC with PBMC; actives raise or lower the signal. In outline: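 Primary human endothelial cells and peripheral blood mononuclear cells were co-cultured and exposed to chemical for 24 hours. E-selectin levels were then quantified by ELISA, with bidirectional curve fitting normalised to DMSO controls.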

Read-out in assay [8]: Monokine induced gamma interferon (MIG), CXCL9 (gene 4283)
Briefly: BSK_SAg_MIG: BioMAP Diversity Plus: SAg Assay for Monokine induced gamma interferon (MIG) Biomarker Activity (AID 2283092). Conditions: primary human HUVEC with PBMC; actives raise or lower the signal. In outline:
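ELISA readout of MIG/CXCL9; primary human umbilical vein endothelial cells co-cultured with peripheral blood mononuclear cells; 24 h post-dose; gain/loss fit vs DMSO baseline.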

Assay [9] is described as follows: BSK_SAg_PBMCCytotoxicity: PBMC Cytotoxicity Assessment in the BioMAP Diversity Plus: SAg Assay (AID 2283093).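 Also: fitted both ways against DMSO so a hit may be loss or gain of signal.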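 As to AC50: PBMC superantigen activated with SEB plus TSST-1 one hour after compound addition.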 Particulars: primary human HUVEC with PBMC. In outline: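 PBMC viability by Alamar Blue reduction, fluorescence read at 546/580 nm after 6 h dye exposure. Cells were dosed 1 h before SEB plus TSST-1 activation (20 ng/mL final each), then held 90 h; endothelial/PBMC human co-culture.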

Read-out in assay [10]: Interleukin-8 (IL8), CXCL8 (gene 3576)
Nature of the assay: BSK_SAg_IL8: BioMAP Diversity Plus: SAg Assay for Interleukin-8 (IL8) Biomarker Activity (AID 2283094). Particulars: primary human HUVEC with PBMC; actives raise or lower the signal. Put shortly:
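ELISA readout of IL-8 from a superantigen-activated endothelial/PBMC primary human co-culture, taken 24 h post-dosing and fitted in both directions against DMSO; parallel SRB total-protein staining flags overt cytotoxicity.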

Assay [11] can be described thus: BSK_SAg_Proliferation: Cell Proliferation Assessment in the BioMAP Diversity Plus: SAg Assay (AID 2283095).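 Also: relative cell number as total protein by SRB absorbance in sub-confluent culture.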 Conditions: primary human HUVEC with PBMC. Put shortly: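 Relative cell number in the endothelial cell/PBMC co-culture was quantified at 96 h by SRB staining (0.1% SRB, 10% TCA fixation, read at 560 nm). Curves were fitted in both directions relative to DMSO baseline.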

Assay [12] is described as follows: BSK_SAg_SRB: Viability Assessment in the BioMAP Diversity Plus: SAg Assay (AID 2283096).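 Also: cells read one day after compound addition; hits may be either gain or loss of signal compared with DMSO.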 Particulars: primary human HUVEC with PBMC. In outline:
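Compounds were added to a human vascular co-culture of umbilical vein endothelium and PBMC. After 24 h, parallel cultures were fixed with 10% TCA, stained with 0.1% sulforhodamine B and read at 560 nm. Gain or loss of signal was fitted relative to DMSO.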

Calls of active or inactive are those of the source. The calls were made as follows: active = hit-call score of the fitted dose curve at least 0.9, where 1 is the maximum; inactive = score below 0.9.

Sequence of Tumor necrosis factor (Homo sapiens) (P01375 whole entry, looked up): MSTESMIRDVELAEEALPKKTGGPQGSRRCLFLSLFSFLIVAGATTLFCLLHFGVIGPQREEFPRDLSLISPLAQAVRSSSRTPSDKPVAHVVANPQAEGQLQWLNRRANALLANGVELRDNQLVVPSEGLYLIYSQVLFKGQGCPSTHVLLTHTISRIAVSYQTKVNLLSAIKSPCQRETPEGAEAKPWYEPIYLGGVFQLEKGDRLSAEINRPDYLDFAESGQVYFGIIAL
Sequence of E-selectin (Homo sapiens) (P16581 whole entry, looked up): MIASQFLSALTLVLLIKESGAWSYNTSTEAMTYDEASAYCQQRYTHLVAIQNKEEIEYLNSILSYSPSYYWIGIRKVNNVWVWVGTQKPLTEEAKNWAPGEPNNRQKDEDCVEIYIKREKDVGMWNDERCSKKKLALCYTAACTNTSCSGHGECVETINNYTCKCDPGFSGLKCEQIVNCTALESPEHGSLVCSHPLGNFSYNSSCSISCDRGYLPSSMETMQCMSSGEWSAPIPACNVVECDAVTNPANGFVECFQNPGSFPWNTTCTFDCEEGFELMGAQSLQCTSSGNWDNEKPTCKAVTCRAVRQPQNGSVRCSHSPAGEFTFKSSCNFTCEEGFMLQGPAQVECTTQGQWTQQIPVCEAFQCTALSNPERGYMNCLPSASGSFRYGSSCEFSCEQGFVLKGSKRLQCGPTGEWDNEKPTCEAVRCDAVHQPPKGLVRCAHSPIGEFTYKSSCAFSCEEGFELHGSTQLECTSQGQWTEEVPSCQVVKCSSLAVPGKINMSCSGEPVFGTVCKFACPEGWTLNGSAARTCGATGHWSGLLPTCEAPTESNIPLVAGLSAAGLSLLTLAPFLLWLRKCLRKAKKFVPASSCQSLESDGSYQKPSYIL

As for `Cn1cc(-c2ccccc2)c(=O)c(-c2cccc(C(F)(F)F)c2)c1`, in [1], the half-maximal activity concentration (AC50) – broadly, the concentration at which the activity in the assay is half-maximal – was 2.7 µM (active). Also, the outcome in [2] is “inactive”; in assay [3] it was “inactive”; in [4] it was “inactive”; in [5], “inactive”; with CD38, CD38 (gene 952) it was “inactive”; in the assay with CD40, CD40 (gene 958) it was “inactive”. The outcome was “inactive” with CD69, CD69 (gene 969); “inactive” in assay [6]; “inactive” in assay [7]; “inactive” in [8]; “inactive” in assay [9]; “inactive” in assay [10]. The result in assay [11] and in [12] was inactive.

`Cc1ccc(N)cc1`: the outcome in [1] was “inactive”; in [2] it was “inactive”; in assay [3] it was “inactive”; in [4] it was “inactive”; in assay [5] it was “inactive”; in the assay with CD38, CD38 (gene 952) it was “inactive”. For the same compound, the outcome was “inactive” with CD40, CD40 (gene 958); “inactive” with CD69, CD69 (gene 969); “inactive” in assay [6]; “inactive” in assay [7]; “inactive” in [8]; “inactive” in assay [9]. In addition, the result in assay [10], in [11] and in assay [12] was inactive.

For `CN(C)[C@@H]1C(=O)C(C(N)=O)=C(O)[C@@]2(O)C(=O)C3=C(O)c4c(O)cccc4[C@@](C)(O)[C@H]3C[C@@H]12`, the outcome in [1] is “inactive”; in assay [2] it was “inactive”; in [3], “inactive”; in assay [4] it was “inactive”; in assay [5], “inactive”; in the assay with CD38, CD38 (gene 952), “inactive”. The outcome with CD40, CD40 (gene 958) is “inactive”; with CD69, CD69 (gene 969), “inactive”; in assay [6], “inactive”; in assay [7], “inactive”; in assay [8] it was “inactive”; in assay [9] it was “inactive”. The result in assay [10], in assay [11] and in assay [12] was inactive.

In the case of `Clc1ccc(C(c2ccc(Cl)cc2)C(Cl)Cl)cc1`, the concentration at half-maximal activity (AC50) in assay [1] was 28.5 µM (active); in assay [2], 25.6 µM (active); in [3], 37.8 µM (active); in assay [4], 31.7 µM (active); in [5], 30.5 µM (active); with CD38, CD38 (gene 952) it was 29.3 µM (active). Moreover, the half-maximal activity concentration (AC50) with CD40, CD40 (gene 958) is 26.2 µM (active); with CD69, CD69 (gene 969), 29.9 µM (active); in assay [6] it was 34.2 µM (active); in assay [7], 28.9 µM (active); in [8] it was 35.6 µM (active); in assay [9], 14.3 µM (active). Moreover, the AC50 in assay [10] was 29 µM (active); in assay [11], 11.4 µM (active); in assay [12], 29.5 µM (active).

The record behind these values is PubChem BioAssay (EPA / NIEHS).
